According to PubChem BioAssay AID1159580 (chemical genetic matrix, 2015):
About 2,000 (36%) of roughly 5,500 compounds were called active. Inconclusive results (about 18%) are left out. Cut-off read from the data, not from the text of the source: active = normalized growth mostly below about 0.91 (no sharp cut-off); inconclusive = no clear call, values can overlap the other calls; inactive = mostly above about 0.92. Some of the results follow.

Experiment: chemical genetic growth profiling, strain panel (AID 1159580);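 note: tested at 20 µM; growth read once vehicle control cultures reached saturation at 30 °C; 1 = growth at the plate median or of vehicle wells; lower values mean less growth of the strain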
Conditions: growth OD

Measured: normalized growth

CC(C)CCCC(C)[C@H]1CCC2C3C(=O)C=C4C[C@@H](O)CC[C@]4(C)C3CC[C@@]21C (stereo partly drawn)
inactive: S. cerevisiae deletion strains, locus YJL187C, strain SWE1, hits give low values 1 | S. cerevisiae deletion strains, locus YJR043C, strain POL32, hits give low values 1.01 | S. cerevisiae deletion strains, locus YJR066W, strain TOR1, hits give low values 0.948 | S. cerevisiae deletion strains, locus YKL009W, strain mrt4, hits give low values 1.07 | S. cerevisiae deletion strains, locus YKL068W, hits give low values 1.01 | S. cerevisiae deletion strains, locus YKL085W, strain MDH1 (second series), hits give low values 1.03 | S. cerevisiae deletion strains, locus YKL085W, strain MDH1, hits give low values 1.03 | S. cerevisiae deletion strains, locus YKL160W, strain elf1, hits give low values 0.981 | S. cerevisiae deletion strains, locus YKR001C, strain vps1, hits give low values 1.05 | S. cerevisiae deletion strains, locus YKR026C, strain gcn3, hits give low values 0.996 | S. cerevisiae deletion strains, locus YKR091W, strain srl3, hits give low values 1 | S. cerevisiae deletion strains, locus YLL001W, strain dnm1, hits give low values 0.998 | S. cerevisiae deletion strains, locus YLL026W, hits give low values 1.01 | S. cerevisiae deletion strains, locus YLL041C, strain sdh2, hits give low values 0.991 | S. cerevisiae deletion strains, locus YLR027C, strain aat2, hits give low values 0.989 | S. cerevisiae deletion strains, locus YLR039C, strain RIC1, hits give low values 1.08 | S. cerevisiae deletion strains, locus YLR058C, strain SHM2, hits give low values 1.06 | S. cerevisiae deletion strains, locus YLR102C, strain apc9, hits give low values 1.03 | S. cerevisiae deletion strains, locus YLR113W, strain HOG1, hits give low values 0.975 | S. cerevisiae deletion strains, locus YLR221C, strain rsa3, hits give low values 0.981 | S. cerevisiae deletion strains, locus YLR258W, strain gsy2, hits give low values 1.02 | S. cerevisiae deletion strains, locus YLR262C, strain YPT6 (second series), hits give low values 0.972 | S. cerevisiae deletion strains, locus YLR262C, strain YPT6, hits give low values 1.09 | S. cerevisiae deletion strains, locus YLR268W, strain sec22, hits give low values 1.07 | S. cerevisiae deletion strains, locus YLR320W, strain mms22, hits give low values 1.03 | S. cerevisiae deletion strains, locus YLR330W, strain CHS5, hits give low values 1.02 | S. cerevisiae deletion strains, locus YLR342W, strain FKS1 (second series), hits give low values 1.07 | S. cerevisiae deletion strains, locus YLR342W, strain FKS1, hits give low values 1 | S. cerevisiae deletion strains, locus YLR357W, strain rsc2, hits give low values 1.06 | S. cerevisiae deletion strains, locus YLR370C, strain arc18, hits give low values 0.984 | S. cerevisiae deletion strains, locus YLR371W, strain rom2, hits give low values 1.03 | S. cerevisiae deletion strains, locus YLR384C, strain iki3, hits give low values 0.997 | S. cerevisiae deletion strains, locus YLR418C, strain cdc73, hits give low values 1.04 | S. cerevisiae deletion strains, locus YML016C, strain PPZ1, hits give low values 1.03 | S. cerevisiae deletion strains, locus YML032C, strain rad52, hits give low values 1.02 | S. cerevisiae deletion strains, locus YML120C, strain ndi1, hits give low values 0.965 | S. cerevisiae deletion strains, locus YML124C, strain tub3, hits give low values 1.02 | S. cerevisiae deletion strains, locus YMR058W, strain fet3, hits give low values 0.992 | S. cerevisiae deletion strains, locus YMR078C, strain ctf18, hits give low values 1.05 | S. cerevisiae deletion strains, locus YMR125W, strain sto1, hits give low values 1.01 | S. cerevisiae deletion strains, locus YMR129W, hits give low values 0.989 | S. cerevisiae deletion strains, locus YMR205C, strain PFK2, hits give low values 1.05 | S. cerevisiae deletion strains, locus YMR223W, strain ubp8, hits give low values 1.02 | S. cerevisiae deletion strains, locus YMR231W, strain pep5, hits give low values 1 | S. cerevisiae deletion strains, locus YMR307W, strain GAS1, hits give low values 1.11 | S. cerevisiae deletion strains, locus YNL067W, strain RPL9B, hits give low values 1.02 | S. cerevisiae deletion strains, locus YNL071W, strain lat1, hits give low values 0.993 | S. cerevisiae deletion strains, locus YNL183C, strain NPR1, hits give low values 0.937 | S. cerevisiae deletion strains, locus YNL209W, strain ssb2, hits give low values 1 | S. cerevisiae deletion strains, locus YNL233W, strain BNI4, hits give low values 1.02 | S. cerevisiae deletion strains, locus YNL248C, strain rpa49, hits give low values 0.934 | S. cerevisiae deletion strains, locus YNL250W, strain rad50, hits give low values 1.03 | S. cerevisiae deletion strains, locus YNL271C, strain bni1, hits give low values 1.05 | S. cerevisiae deletion strains, locus YNL298W, strain CLA4, hits give low values 1.04 | S. cerevisiae deletion strains, locus YNL307C, strain MCK1, hits give low values 1.05 | S. cerevisiae deletion strains, locus YNL322C, strain KRE1 (second series), hits give low values 0.98 | S. cerevisiae deletion strains, locus YNR049C, strain mso1, hits give low values 0.996 | S. cerevisiae deletion strains, locus YNR052C, strain pop2, hits give low values 1.03 | S. cerevisiae deletion strains, locus YOL012C, strain htz1 1.19 | S. cerevisiae deletion strains, locus YOL147C, strain pex11, hits give low values 1.01 | S. cerevisiae deletion strains, locus YOR001W, strain rrp6, hits give low values 0.994 | S. cerevisiae deletion strains, locus YOR061W, strain CKA2, hits give low values 1.05 | S. cerevisiae deletion strains, locus YOR069W, strain VPS5, hits give low values 1.02 | S. cerevisiae deletion strains, locus YOR070C, strain gyp1, hits give low values 0.999 | S. cerevisiae deletion strains, locus YOR080W, strain dia2, hits give low values 1.04 | S. cerevisiae deletion strains, locus YOR083W, strain WHI5, hits give low values 0.969 | S. cerevisiae deletion strains, locus YOR106W, strain vam3, hits give low values 0.978 | S. cerevisiae deletion strains, locus YOR136W, strain idh2, hits give low values 1.04 | S. cerevisiae deletion strains, locus YOR144C, strain elg1, hits give low values 1.02 | S. cerevisiae deletion strains, locus YOR184W, strain ser1, hits give low values 1.06 | S. cerevisiae deletion strains, locus YOR231W, strain MKK1, hits give low values 1 | S. cerevisiae deletion strains, locus YOR265W, strain rbl2, hits give low values 0.996 | S. cerevisiae deletion strains, locus YOR270C, strain vph1, hits give low values 0.907 | S. cerevisiae deletion strains, locus YOR290C, strain snf2, hits give low values 1.07 | S. cerevisiae deletion strains, locus YOR316C, strain cot1, hits give low values 1.04 | S. cerevisiae deletion strains, locus YPL051W, strain arl3, hits give low values 0.981 | S. cerevisiae deletion strains, locus YPL055C, strain LGE1, hits give low values 1.05 | S. cerevisiae deletion strains, locus YPL078C, strain atp4, hits give low values 0.935 | S. cerevisiae deletion strains, locus YPL106C, strain sse1, hits give low values 1.08 | S. cerevisiae deletion strains, locus YPL240C, strain hsp82, hits give low values 0.985 | S. cerevisiae deletion strains, locus YPL241C, strain CIN2, hits give low values 1.01 | S. cerevisiae deletion strains, locus YPL256C, strain CLN2, hits give low values 0.989 | S. cerevisiae deletion strains, locus YPR119W, strain clb2, hits give low values 1.03 | S. cerevisiae deletion strains, locus YPR141C, strain kar3, hits give low values 1.03 | S. cerevisiae deletion strains, locus YPR163C, strain tif3, hits give low values 1.03 | S. cerevisiae deletion strains, locus YPR167C, strain met16, hits give low values 1.04 | S. cerevisiae deletion strains, strain wtn01, hits give low values 1.03 | S. cerevisiae strains, strain wild type, hits give low values 1.02
